Measurements published in PubChem BioAssay (Tox21).
Several values for one entry are separate records, joined by “and”; a condition that tells them apart may be missing. Identical values can stand only once. Results filed as inconclusive are left out. Some compounds were tested as several samples or in several runs, with calls that do not always agree. Activity calls are given as the source filed them. Unless noted, calls come from the whole dose curve; as a rule, active = well fitted curve in the direction sought with a large enough effect in the repeat runs; inconclusive = weak or mixed curves; inactive = no such curve, though single readings can be large; an effect the other way counts as inactive or inconclusive.

Assays:
[1] = qHTS assay to identify small molecule antagonists of the retinoid acid receptor (RAR) signaling pathway - cell viability counter screen (AID 1159551); note: nearly all actives have a fitted effect of over 35% in size
How it was run: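 C3RL4 cells were seeded overnight at 37 C, then treated with compounds plus 1 uM (final) retinol for 6 h at 37 C. Viability was read as ATP by CellTiter-Glo luminescence after 30 min at room temperature.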

[2] = qHTS assay to identify small molecule antagonists of the retinoic acid receptor (RAR) signaling pathway (AID 1159552; note: nearly all actives have a fitted effect of over 50% in size)
How it was run: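 Using a RARE-driven luciferase construct in C3RL4 cells, retinol at 1 uM final provided the agonist stimulus while compounds were co-applied. After 6 hours at 37 C, luminescence was recorded to flag inhibitors of retinol signaling.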

[3] = qHTS assay to identify small molecule agonists of the retinoic acid receptor (RAR) signaling pathway (AID 1159553); details: C3RL4 RARE luciferase reporter, agonist, 6 h; activation: at 73.3 µM (top of the series) unless noted; note: potency is the fitted concentration of half-maximal effect
How it was run: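 C3RL4 cells carrying a RARE luciferase reporter were plated overnight at 37 C, then exposed to compounds in DMSO for 6 hr at 37 C and 5% CO2. Luminescence was read 30 min after luciferase reagent addition at room temperature.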

[4] = qHTS assay to identify small molecule antagonists of the estrogen related receptor (ERR) signaling pathway from Tox21 library - cell viability counter screen (AID 1224834); note: nearly all actives have a fitted effect of over 30% in size; note: potency is the fitted concentration of half-maximal effect
How it was run: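 ERR reporter cells were plated 6 h before compound addition, then exposed to test compounds in DMSO for 17.5 h at 37 C. Viability was read as CellTiter-Fluor fluorescence after a 30-minute incubation at 37 C.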

[5] = molecular target: Luciferin 4-monooxygenase (Photinus pyralis) (UniProt P08659); assay: qHTS assay to identify small molecule inhibitors of firefly luciferase (AID 1224835); note: nearly all actives have a fitted effect of over 25% in size; note: potency is the fitted concentration of half-maximal effect
Luciferin 4-monooxygenase (Photinus pyralis), sequence (P08659 whole entry, looked up): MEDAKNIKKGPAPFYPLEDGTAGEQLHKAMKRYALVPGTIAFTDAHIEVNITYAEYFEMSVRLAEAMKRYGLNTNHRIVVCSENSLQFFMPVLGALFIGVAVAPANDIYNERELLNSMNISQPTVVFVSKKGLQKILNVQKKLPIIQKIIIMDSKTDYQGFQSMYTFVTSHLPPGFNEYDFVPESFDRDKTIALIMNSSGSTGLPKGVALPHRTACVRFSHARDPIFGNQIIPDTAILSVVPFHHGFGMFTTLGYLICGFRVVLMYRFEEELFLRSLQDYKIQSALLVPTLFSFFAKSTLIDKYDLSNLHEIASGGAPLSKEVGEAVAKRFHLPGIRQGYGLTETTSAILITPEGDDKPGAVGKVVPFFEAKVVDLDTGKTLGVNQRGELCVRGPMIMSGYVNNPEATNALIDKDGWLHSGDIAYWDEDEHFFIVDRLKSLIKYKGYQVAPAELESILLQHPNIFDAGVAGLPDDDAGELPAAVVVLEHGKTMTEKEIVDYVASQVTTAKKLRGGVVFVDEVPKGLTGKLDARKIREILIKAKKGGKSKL
How it was run: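 Inhibition of purified Photinus luciferase is measured by luminescence. Substrate levels (D-luciferin, ATP) sit at their KM values. Each compound is tested in a concentration series.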

[6] = qHTS assay to identify small molecule antagonists of the constitutive androstane receptor (CAR) signaling pathway - cell viability counter screen (AID 1224837); note: nearly all actives have a fitted effect of over 45% in size; note: potency is the fitted concentration of half-maximal effect
How it was run: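 HepG2 cells stably expressing hCAR and a CYP2B6-2.2kb reporter were plated and pre-incubated 4 hr at 37 C/5% CO2, then given compounds at 15 concentrations plus 50 nM CITCO (final). After 23 hr, viability was read by CellTiter-Fluor fluorescence.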

[7] = molecular target: Nuclear receptor subfamily 1 group I member 3 (Homo sapiens) (UniProt Q14994); assay: qHTS assay to identify small molecule antagonists of the constitutive androstane receptor (CAR) signaling pathway (AID 1224838); note: nearly all actives have a fitted effect of over 40% in size
Nuclear receptor subfamily 1 group I member 3 (Homo sapiens), sequence (Q14994 whole entry, looked up): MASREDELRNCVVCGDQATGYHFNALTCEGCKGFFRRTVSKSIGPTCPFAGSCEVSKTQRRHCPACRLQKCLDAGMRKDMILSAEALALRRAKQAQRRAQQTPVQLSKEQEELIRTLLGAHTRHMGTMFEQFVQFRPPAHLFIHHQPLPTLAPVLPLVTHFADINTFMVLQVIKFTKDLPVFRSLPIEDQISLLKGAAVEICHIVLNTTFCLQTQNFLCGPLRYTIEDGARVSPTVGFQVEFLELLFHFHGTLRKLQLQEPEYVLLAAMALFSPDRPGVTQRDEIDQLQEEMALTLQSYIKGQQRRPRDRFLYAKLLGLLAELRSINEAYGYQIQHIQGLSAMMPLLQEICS
How it was run: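 HepG2 cells stably co-transfected with hCAR and a CYP2B6-2.2kb luciferase reporter were seeded 4 h before compound addition at 15 concentrations. Cells were stimulated with 50 nM CITCO (final) for 24 h at 37 C; luciferase luminescence was then read.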

[8] = molecular target: Nuclear receptor subfamily 1 group I member 3 (Homo sapiens) (UniProt Q14994); assay: qHTS assay to identify small molecule agonists of the constitutive androstane receptor (CAR) signaling pathway (AID 1224839); note: nearly all actives have a fitted effect of over 15% in size; note: potency is the fitted concentration of half-maximal effect;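 for activation: HepG2 cells stably carrying human CAR and a CYP2B6 luciferase reporter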
How it was run: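 Using human hepatoma HepG2 cells engineered with hCAR and a CYP2B6-2.2kb reporter, 15-concentration compound series were incubated 24 h alongside PK11195 at 0.75 uM final, with luminescence quantified afterwards.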

[9] = qHTS assay to identify small molecule antagonists of the estrogen related receptor signaling pathway with the pleiotropic PPARgamma coactivator (PGC) from Tox21 10K library - cell viability counter screen (AID 1224840; active = well fitted cell-killing curve with a large enough effect in the repeat runs, not every such curve was filed as active; note: nearly all actives have a fitted effect of over 40% in size)
How it was run: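 PGC/ERR cells were seeded at 2,000 cells/well and left 6 hours at 37 C/5% CO2 before pin-tool addition of compounds in DMSO. After 17.5 hours at 37 C, CellTiter-Fluor was added and fluorescence read 30 minutes later.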

[10] = qHTS assay to identify small molecule antagonists of the estrogen related receptor signaling pathway with the pleiotropic PPARgamma coactivator (PGC) from Tox21 10K library (AID 1224841; call rule not given here; note: actives are mostly falling curves and most rising ones were filed inactive; nearly all actives have a fitted effect of over 50% in size; note: potency is the fitted concentration of half-maximal effect)
How it was run: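 PGC/ERR reporter cells were seeded at 2,000 cells/well and held 6 hours at 37 C/5% CO2 before pin-tool addition of compounds in DMSO. After 18 hours at 37 C, One-Glo was added and luminescence read after 30 minutes at room temperature.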

[11] = qHTS assay to identify small molecule agonists of the estrogen related receptor signaling pathway with the pleiotropic PPARgamma coactivator (PGC) from Tox21 10K library (AID 1224842); note: nearly all actives have a fitted effect of over 15% in size
How it was run: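 Luminescence from One-Glo (30 min, room temperature) measured after PGC/ERR cells had 18 h at 37 C with pinned compound (23 nL in DMSO). Cells had been seeded at 2,000 per well and pre-incubated 6 h.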

[12] = molecular target: Thyrotropin receptor (Homo sapiens) (UniProt P16473); assay: qHTS assay to identify small molecule agonists of the thyroid stimulating hormone receptor (TSHR) signaling pathway (AID 1224843; calls by dose curve; note: nearly all actives have a fitted effect of over 45% in size)
Thyrotropin receptor (Homo sapiens), sequence (P16473 whole entry, looked up): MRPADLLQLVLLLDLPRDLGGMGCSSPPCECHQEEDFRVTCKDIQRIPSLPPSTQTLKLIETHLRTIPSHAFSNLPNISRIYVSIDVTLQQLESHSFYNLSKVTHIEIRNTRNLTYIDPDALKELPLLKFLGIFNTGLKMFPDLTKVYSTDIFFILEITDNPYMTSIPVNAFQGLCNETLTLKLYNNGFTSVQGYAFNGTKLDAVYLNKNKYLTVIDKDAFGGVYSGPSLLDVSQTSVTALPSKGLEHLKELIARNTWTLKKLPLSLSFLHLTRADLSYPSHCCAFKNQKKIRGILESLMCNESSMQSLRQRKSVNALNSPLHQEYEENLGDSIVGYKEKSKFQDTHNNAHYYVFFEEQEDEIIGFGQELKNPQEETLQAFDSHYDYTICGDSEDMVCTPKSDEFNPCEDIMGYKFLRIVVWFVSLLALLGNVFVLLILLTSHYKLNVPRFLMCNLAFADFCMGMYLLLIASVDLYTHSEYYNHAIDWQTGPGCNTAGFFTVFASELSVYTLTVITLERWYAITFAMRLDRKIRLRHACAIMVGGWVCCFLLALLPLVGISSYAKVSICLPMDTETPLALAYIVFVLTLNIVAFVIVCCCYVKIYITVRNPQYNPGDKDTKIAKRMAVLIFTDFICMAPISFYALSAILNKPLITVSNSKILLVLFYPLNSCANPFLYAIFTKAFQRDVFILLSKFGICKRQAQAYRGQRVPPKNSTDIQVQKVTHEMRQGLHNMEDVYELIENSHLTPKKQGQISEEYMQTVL
How it was run: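 Screening of the Tox21 10K collection used HEK293 cells engineered with TSHR at 800 cells per well. After a 30-min room-temperature compound exposure, HTRF cAMP reagents were added and fluorescence recorded 1 h later.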

[13] = qHTS assay to identify small molecule agonists of the hypoxia (HIF-1) signaling pathway - cell viability counter screen (AID 1224844; calls by dose curve; note: nearly all actives have a fitted effect of over 50% in size)
How it was run: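 HRE-bla ME-180 cells in medium with 0.5% dialyzed FBS were preincubated 5 hrs at 37C, exposed to compounds for 17 hrs, then viability was read as CellTiter-Glo luminescence after 30 min at room temperature, in the reporter wells.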

[14] = qHTS assay to identify small molecule agonists of the constitutive androstane receptor (CAR) signaling pathway - cell viability counter screen (AID 1224836); note: nearly all actives have a fitted effect of over 45% in size; note: potency is the fitted concentration of half-maximal effect
How it was run: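 Multiplexed viability check: HepG2-CYP2B6-hCAR cells, 15-point compound dosing, 0.75 uM PK11195 final, 23 h at 37 C, CellTiter-Fluor fluorescence.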

[15] = qHTS assay to identify small molecule antagonists of the estrogen related receptor (ERR) signaling pathway - cell viability counter screen (AID 1224818);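 note: viability measured after 17.5 h of compound exposure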
How it was run: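 ERR reporter cells plated 6 h at 37 C/5% CO2, then compounds in DMSO pin-transferred and incubated 17.5 h at 37 C. Viability read as CellTiter-Fluor fluorescence after 30 min at 37 C.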

[16] = qHTS assay to identify small molecule antagonists of the estrogen related receptor (ERR) signaling pathway (AID 1224819;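 note: luminescence from an ERR-driven luciferase reporter measured with One-Glo reagent; nearly all actives have a fitted effect of over 50% in size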)
How it was run: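 ERR reporter cells were plated at 2,000 cells/well and left 6 h at 37 C/5% CO2 before pin-tool transfer of compounds in DMSO. After 18 h at 37 C, One-Glo was added and luminescence was read 30 min later at room temperature.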

[17] = qHTS assay to identify small molecule agonists of the estrogen related receptor (ERR) signaling pathway (AID 1224820)
How it was run: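 ERR reporter cell line (from NTP), 2,000 cells/well, incubated 6 h before compound addition, then 18 h at 37 C. Luminescence measured 30 min after One-Glo reagent at room temperature.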

[18] = system: estrogen-related receptor alpha (ERRalpha) with PGC-1alpha coactivator, human; assay: qHTS assay to identify small molecule antagonists of the estrogen related receptor signaling pathway with the pleiotropic PPARgamma coactivator (PGC) (AID 1224821; calls by dose curve)
How it was run: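 PGC/ERR reporter cell line, plated 6 h before compound addition, then exposed 18 h at 37 °C. Luciferase activity read by luminescence 30 min after One-Glo addition; decrease indicates antagonism.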

[19] = qHTS assay to identify small molecule antagonists of the estrogen related receptor signaling pathway with the pleiotropic PPARgamma coactivator (PGC) cell viability counter screen (AID 1224822)
How it was run: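 PGC/ERR cells were seeded at 2,000 cells/well, rested 6 h at 37 C/5% CO2, then given compounds in DMSO by pin tool and incubated 17.5 h at 37 C. Viability came from CellTiter-Fluor fluorescence after 30 min.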

[20] = qHTS assay to identify small molecule agonists of the estrogen related receptor signaling pathway with the pleiotropic PPARgamma coactivator (PGC) (AID 1224823)
How it was run: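 PGC/ERR reporter cells seeded 6 h, then exposed to compounds (23 nL in DMSO) for 18 h at 37 C. One-Glo luciferase luminescence read after 30 min at room temperature.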

Measured: Potency

CCOP(=O)(OCC)OCC
not listed: [14] | [15] | [16] | [17] | [18] | [19] | [20]
inactive: all other assays above

CCC(=O)Nc1ccc(Cl)c(Cl)c1
inactive: [1] | [2] | [3] | [4] | [5] | [14] | [6] | [7] | [8] | [9] | [13]

ClC(Cl)(Cl)Br
not listed: [10] | [11] | [15] | [16] | [17] | [18] | [19] | [20]
inactive: all other assays above

O=[N+]([O-])c1ccc(Nc2ccccc2)cc1
active: [4] 27.5 µM and 30.6 µM | [14] 48.9 µM | [6] 30.9 µM
not listed: [9] | [15] | [16] | [17] | [18] | [19] | [20]
inactive: all other assays above

CCCCOC(=O)COC(=O)c1ccccc1C(=O)OCCCC
active: [5] 12.6 µM and 35.6 µM
not listed: [12] | [15] | [16] | [17] | [18] | [19] | [20]
inactive: all other assays above

O=C(O)c1nn(Cc2ccc(Cl)cc2Cl)c2ccccc12
68.1 µM (active) and inactive: [10]
not listed: [5] | [14]
inactive: all other assays above

CNC(=O)Oc1cccc2c1OC(C)(C)C2
not listed: [14] | [15] | [16] | [17] | [18] | [19] | [20]
inactive: all other assays above

ClCC(Cl)CCl
not listed: [15] | [16] | [17] | [18] | [19] | [20]
inactive: all other assays above

CCCCC(C#N)(Cn1cncn1)c1ccc(Cl)cc1 (stereo unspecified)
not listed: [12] | [15] | [16] | [17] | [18] | [19] | [20]
inactive: all other assays above

CC(C)=CC1C(C(=O)OCc2cccc(Oc3ccccc3)c2)C1(C)C (stereo unspecified)
active: [8] 4.86 µM and 6.68 µM
not listed: [15] | [16] | [17] | [18] | [19] | [20]
inactive: all other assays above

Clc1ccccc1-c1nnc(-c2ccccc2Cl)nn1
active: [3] 6.8 µM | [5] 1.4 µM and 708 nM | [8] 30.4 µM and 9.66 µM
inactive: [1] | [2] | [4] | [14] | [6] | [7] | [9] | [12] | [13]

COc1ccc(O)c(C(C)(C)C)c1
inactive: [1] | [2] | [3] | [4] | [5] | [14] | [6] | [7] | [8] | [9] | [13]

CN(C)P(=O)(N(C)C)N(C)C
not listed: [7] | [8] | [15] | [16] | [17] | [18] | [19] | [20]
inactive: all other assays above

CC1CC(=O)O1 (stereo unspecified)
inactive: [1] | [2] | [3] | [4] | [5] | [14] | [6] | [9] | [12] | [13]

CC(C)COC(=O)c1ccccc1C(=O)OCC(C)C
inactive: [1] | [2] | [3] | [4] | [5] | [14] | [6] | [9] | [12] | [13]

O=P(OCCCl)(OCCCl)OCCCl
4.81 µM (active) and inactive: [10]
not listed: [12] | [14] | [15] | [16] | [17] | [18] | [19] | [20]
inactive: all other assays above
